Measured values: PubChem BioAssay (NCATS)
Results filed as inconclusive are left out. Calls of active or inactive are those of the source. Unless noted, calls follow the shape of the dose curve; as a rule, active = well fitted curve in the direction sought with a large enough effect; inconclusive = small, poorly fitted or top-dose-only effect, or another doubt; inactive = no such curve, though single readings can be large; an effect the other way counts as inactive or inconclusive.

Tests used:
[1] = qHTS to identify inhibitors of the type 1 interferon - major histocompatibility complex class I in skeletal muscle: primary screen against the NCATS Pharmaceutical Collection (AID 1347407);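 also: luminescence of HiBiT knocked into endogenous HLA-B as interferon-induced MHC class I level; % is scaled to controls: 0 for no effect and ±100 for the full control effect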
How it was run: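 Immortalized human myoblasts (C25cl48) with HiBiT knocked into endogenous HLA-B*08:01 were stimulated with 4 ng/ml IFN-beta and treated with compounds (8-point, 1:5, top 46 uM final) for 24 h at 37 C; HiBiT lytic luminescence read.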

[2] = biological target: Protein phosphatase 1D (Homo sapiens) (UniProt O15297); assay: RapidFire Mass Spectrometry qHTS Assay for Modulators of WT P53-Induced Phosphatase 1 (WIP1) (AID 1347424);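 also: amount of dephosphorylated VEPPL-S-QETFS peptide product formed by WIP1; series mostly up to about 63 µM; plate controls were DMSO wells for no effect and GSK830371 inhibitor control at 10 µM for full effect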
How it was run: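 WIP1 (10 nM final) was preincubated 1 h at room temperature with compounds in Tris-HCl pH 7.5, 30 mM MgCl2, TCEP, EGTA, BSA; 2 uM VEPPL-pS-QETFS phosphopeptide was added for 5 min, quenched with formic acid, and dephosphorylated product quantified by RapidFire MS.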

[3] = biological target: Protein phosphatase 1D (Homo sapiens) (UniProt O15297); assay: Rhodamine-PBP qHTS Assay for Modulators of WT P53-Induced Phosphatase 1 (WIP1) (AID 1347425); also: % of control where 0% means no effect
How it was run: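 Read-out: Rhodamine-PBP fluorescence (ex 525/em 598 nm) for released Pi, read each minute for 11 min after adding 10 uM VEPPL-pS-QETFS; signal taken as f1 minus pre-substrate f0. Enzyme 5 nM WIP1 with 1 hr room-temperature compound preincubation.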

[4] = Primary qHTS for inhibitors of La Crosse Virus (LACV) - induced cell death in SH-SY5Y cells (AID 1508616);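 also: top concentration of the series differs between compounds; 0% = infected DMSO wells and 100% = uninfected DMSO wells; higher means more rescue of cells from virus-induced death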
How it was run: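 Protection against LACV-induced cell death is scored in SH-SY5Y cells exposed to compounds and virus (0.01 MOI) for 6 days. Data normalized to virus-infected DMSO wells and virus-free DMSO wells.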

[5] = biological target: Calcium and integrin-binding protein 1 (Homo sapiens) (UniProt Q99828); assay: Primary qHTS for Identification of Calcium Integrin Binding Protein 1 (CIB1) Competitor (AID 1508620);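 also: GST tagged CIB1 binding a fluorescein labelled alphaIIb integrin peptide tracer; top concentration of the series differs between compounds; % is scaled to controls: 0 for no effect and ±100 for the full control effect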
How it was run: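 Fluorescence polarization competition: CIB1-GST (1 uM final) preincubated with compound 15 min at room temperature, then FITC-labeled alphaIIb peptide (100 nM final) added for another 15 min. Polarization read at Ex 480/Em 540.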

[6] = Primary qHTS for small molecule stabilizers of the endoplasmic reticulum resident proteome: Secreted ER Calcium Modulated Protein (SERCaMP) assay (AID 1508630); also: % is scaled to controls: 0 for no effect and ±100 for the full control effect
How it was run: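 GLuc-SERCaMP-expressing SH-SY5Y cells, pretreated 16 h with compound, are challenged with thapsigargin to empty ER calcium stores; after 4 h, coelenterazine is added directly to the medium and luminescence is imaged.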

[7] = A High-Content qHTS Against Drug Library for the Identification of Small Molecules that Inhibit DYT1 Early Onset Primary Dystonia-Associated Cell Pathology (AID 1645839; calls by dose curve; also: series mostly up to about 46 µM)
How it was run: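 Readout: %pathology, the punctate EGFP-TorsinA distribution from imaging, as the primary channel and cell count as the toxicity counterscreen. HEK293 Flp-In cells expressing delE TorsinA were induced with tetracycline and treated with compound for 48 h.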

[8] = biological target: Cytochrome P450 2D6 (Homo sapiens) (UniProt P10635); assay: Cytochrome P450 family 2 subfamily D member 6 (CYP2D6) small molecule antagonists: luciferase biochemical (cell-free) qHTS assay (AID 1645840; active = well fitted curve in the direction sought with a large enough effect in the repeat runs; an effect the other way counts as inactive or inconclusive; also: nearly all actives have a fitted effect of over 55% in size; also: potency is read from the fitted curve at half-maximal effect)
How it was run: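 P450-Glo luminescent screen: recombinant CYP2D6 enzyme–proluciferin substrate mix preincubated with compound 10 min at room temperature, then NADPH regeneration added for 1 h at room temperature. Detection reagent added for 20 min; luciferin light read as relative luminescence units.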

[9] = qHTS to identify inhibitors of the type 1 interferon - major histocompatibility complex class I in skeletal muscle: primary screen against the NCATS Mechanism Interrogation Plate v5.0 (MIPE) Libary (AID 1347411);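 also: plate controls were vehicle for no effect and reference inhibitor for full effect; nearly all actives have a fitted effect of over 65% in size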
How it was run: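 Luminescence from HiBiT-tagged endogenous HLA-B*08:01 served as the MHC class I read-out. CRISPR-engineered C25cl48 human myoblasts received 4.0 ng/ml IFN-beta plus compound for 24 hrs, with an 11-point, 1:3 series topping at 46 uM final.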

[10] = qHTS for activators of Nrf2/ARE signaling pathway screened against the NCATS CANVASS Library (AID 1347391); also: 0% is about no effect; nearly all actives have a fitted effect of over 60% in size
How it was run: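 Plate ARE-bla HepG2 cells at 2000/well and let them settle 5 h. Pin-transfer compounds in DMSO, incubate 16 h at 37C. Load CCF4 for 2 h at room temperature and read blue/green fluorescence.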

[11] = qHTS for activators of dead-cell proteases activity screened against the NCATS CANVASS Library (AID 1347392);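 also: luminescence from protease leaking out of membrane-damaged cells cleaving impermeant substrate; 0% is about no effect; rising signal means more cytotoxicity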
How it was run: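 HepG2 cells (2000/well) attached 18 h at 37C, then exposed 5 h to compounds (11-point qHTS). Dead-cell protease activity read as luminescence from cell-impermeant AAF-aminoluciferin substrate after 15 min at room temperature.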

[12] = qHTS for inhibitors of ER calcium dysfunction: SERCaMP assay screened against the NCATS CANVASS Library (AID 1347393);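 also: series mostly up to about 77 µM; % is scaled to controls: 0 for no effect and ±100 for the full control effect; lower secreted reporter signal means inhibitor of ER calcium depletion; nearly all actives have a fitted effect of over 40% in size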
How it was run: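 qHTS in SH-SY5Y reporter cells: 16 h compound pretreatment, 4 h thapsigargin, then secreted Gaussia luciferase measured by luminescence.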

[13] = Vero-766 cells viability qHTS against the NCATS CANVASS Library: Counterscreen for Zika virus inhibition assay (AID 1347394); also: series mostly up to about 46 µM; % is scaled to controls: 0 for no effect and ±100 for the full control effect; nearly all actives have a fitted effect of over 60% in size
How it was run: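 Uninfected Vero 766 (African green monkey) cells, 1000/well, attached overnight, then exposed 72 h at 37C to compounds (11-point qHTS). Viability read by CellTiter-Glo luminescence; media-only wells served as 100% inhibition.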

[14] = qHTS for inhibitors of Wild type Zika virus screened against the NCATS CANVASS Library (AID 1347396);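 also: ATP luminescence of surviving cells so rescue from viral cell killing; series mostly up to about 46 µM; % is scaled to controls: 0 for no effect and ±100 for the full control effect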
How it was run: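 Vero 766 cells, 1000/well, o/n attach; cpds pin-transferred (11-pt qHTS); WT Zika added; 72 h, 37C, 5% CO2; CellTiter Glo lumi. Uninfected + vehicle = 100% inhibition.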

[15] = Viability qHTS for inhibitors of the SERCaMP assay screened against the NCATS CANVASS Library (AID 1347400); also: series mostly up to about 92 µM; % is scaled to controls: 0 for no effect and ±100 for the full control effect; nearly all actives have a fitted effect of over 70% in size
How it was run: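 SH-SY5Y SERCaMP MJH297 cells, 1000/well; 4 h settle, 37C/5% CO2; pin-transferred cpds; 48 h; CellTiter-Glo lum. Pos ctrl bortezomib 0.0001 - 4.6 uM.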

[16] = Redox Reaction Profiling qHTS: Assay Interference Panel against the NCATS CANVASS Library (AID 1347401);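 also: 100% = activation by 2 µM chloranil control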
How it was run: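 Resazurin (5 uM) conversion to resorufin measured with 200 uM DTT in 50 mM HEPES pH 7.3, 50 mM NaCl. Compounds tested in 11-point qHTS series. Fluorescence (ex 525/em 598 nm) read before and after 15 min dark incubation.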

Sequence of Calcium and integrin-binding protein 1 (Homo sapiens) (Q99828 whole entry, looked up): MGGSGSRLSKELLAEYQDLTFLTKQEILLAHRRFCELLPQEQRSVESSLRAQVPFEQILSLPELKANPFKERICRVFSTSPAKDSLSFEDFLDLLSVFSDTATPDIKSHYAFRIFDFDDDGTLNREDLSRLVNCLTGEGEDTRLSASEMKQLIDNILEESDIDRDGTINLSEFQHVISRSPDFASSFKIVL
Sequence of Cytochrome P450 2D6 (Homo sapiens) (P10635 whole entry, looked up): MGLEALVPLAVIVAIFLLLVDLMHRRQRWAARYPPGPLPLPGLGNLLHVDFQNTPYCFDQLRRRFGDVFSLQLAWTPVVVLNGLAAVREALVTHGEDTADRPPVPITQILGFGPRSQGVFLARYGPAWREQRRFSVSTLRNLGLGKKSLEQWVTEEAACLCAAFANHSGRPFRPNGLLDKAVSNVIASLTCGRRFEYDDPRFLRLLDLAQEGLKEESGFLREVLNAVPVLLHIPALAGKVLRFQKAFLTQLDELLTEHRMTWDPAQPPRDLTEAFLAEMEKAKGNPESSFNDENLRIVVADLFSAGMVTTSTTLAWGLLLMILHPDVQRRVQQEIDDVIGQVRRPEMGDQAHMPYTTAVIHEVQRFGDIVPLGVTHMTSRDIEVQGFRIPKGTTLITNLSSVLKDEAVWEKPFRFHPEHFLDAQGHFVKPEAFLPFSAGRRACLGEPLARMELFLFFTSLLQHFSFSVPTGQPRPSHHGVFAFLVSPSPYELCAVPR
Sequence of Protein phosphatase 1D (Homo sapiens) (O15297 whole entry, looked up): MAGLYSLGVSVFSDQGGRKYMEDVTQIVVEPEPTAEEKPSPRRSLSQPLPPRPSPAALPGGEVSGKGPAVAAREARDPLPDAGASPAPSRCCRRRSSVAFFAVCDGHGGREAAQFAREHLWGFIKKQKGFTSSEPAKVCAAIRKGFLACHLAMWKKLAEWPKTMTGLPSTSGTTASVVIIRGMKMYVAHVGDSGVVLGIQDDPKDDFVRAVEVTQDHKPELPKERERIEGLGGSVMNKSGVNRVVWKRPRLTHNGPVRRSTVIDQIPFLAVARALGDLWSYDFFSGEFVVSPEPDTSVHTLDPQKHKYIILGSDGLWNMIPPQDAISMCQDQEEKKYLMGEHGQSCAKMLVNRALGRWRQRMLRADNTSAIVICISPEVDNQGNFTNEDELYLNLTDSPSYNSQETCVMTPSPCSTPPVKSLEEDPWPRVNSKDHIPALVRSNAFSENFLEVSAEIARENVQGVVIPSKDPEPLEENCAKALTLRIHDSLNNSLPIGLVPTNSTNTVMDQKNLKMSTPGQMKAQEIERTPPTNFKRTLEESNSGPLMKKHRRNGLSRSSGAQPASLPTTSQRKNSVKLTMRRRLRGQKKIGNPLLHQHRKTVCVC

CCCCCCCC(=O)OCC(O)CO (centres undefined)
inactive: outcome [1] | outcome [2] | outcome [3] | outcome [4] | outcome [5] | outcome [6] | Potency [7] | Potency [8]

OCCN1C[C@H](O)[C@@H](O)[C@H](O)[C@H]1CO
inactive: outcome [1] | outcome [9] | outcome [2] | outcome [3] | outcome [4] | outcome [5] | outcome [6] | Potency [7] | Potency [8]

CC1CCc2cc(F)cc3c(=O)c(C(=O)O)cn1c23 (centres undefined)
inactive: outcome [1] | outcome [2] | outcome [3] | outcome [4] | outcome [5] | outcome [6] | % pathology change, negative = correction [7] -13.4% [at 9.22 µM] | Potency [8]

COc1ccc2cc(CCC(C)=O)ccc2c1
inactive: outcome [1] | outcome [2] | outcome [3] | outcome [4] | outcome [5] | outcome [6] | Potency [7]

C[C@@H]1O[C@@H](OC[C@H]2O[C@@H](Oc3c(-c4ccc(O)c(O)c4)oc4cc(O)cc(O)c4c3=O)[C@H](O)[C@@H](O)[C@@H]2O)[C@H](O)[C@H](O)[C@H]1O
inactive: outcome [10] | outcome [11] | outcome [12] | outcome [13] | outcome [14] | outcome [15] | outcome [16] | outcome [1] | outcome [2] | outcome [5] | Potency [7] | Potency [8]

O=C(O)CCCc1ccccc1
inactive: outcome [1] | outcome [2] | outcome [3] | outcome [4] | outcome [5] | outcome [6] | Potency [7]

CC1CCN(CCCC(=O)c2ccc(F)cc2)CC1
inactive: outcome [1] | outcome [2] | outcome [3] | outcome [4] | outcome [5] | outcome [6] | Potency [7]
active: Potency [8] 195 nM

CCCCCOC(=O)Nc1nc(=O)n([C@@H]2O[C@H](C)[C@@H](O)[C@H]2O)cc1F
inactive: outcome [1] | outcome [9] | outcome [2] | outcome [3] | outcome [4] | outcome [5] | Potency [7] | Potency [8]

CC(=O)OC[C@H]1O[C@@](COC(C)=O)(O[C@H]2O[C@H](COC(C)=O)[C@@H](OC(C)=O)[C@H](OC(C)=O)[C@H]2OC(C)=O)[C@@H](OC(C)=O)[C@@H]1OC(C)=O
inactive: outcome [1] | outcome [2] | outcome [3] | outcome [4] | outcome [5] | outcome [6] | Potency [7] | Potency [8]

NNC(=O)CP(=O)(c1ccccc1)c1ccccc1
inactive: outcome [1] | outcome [2] | outcome [3] | outcome [4] | outcome [5] | outcome [6] | Potency [7] | Potency [8]

COc1ccccc1OC(=O)Oc1ccccc1OC
inactive: outcome [1] | outcome [2] | outcome [3] | outcome [4] | outcome [5] | outcome [6] | Potency [7] | Potency [8]

O=C(CN1CCNCC1)NC1CCCCC1
inactive: outcome [1] | outcome [2] | outcome [3] | outcome [4] | outcome [5] | outcome [6] | Potency [7] | Potency [8]
